# Screens deposited in PubChem by National Center for Advancing Translational Sciences (NCATS).
# D2 PAM-1: potentiates the human D2 dopamine receptor allosterically. DiscoveRx D2 beta-arrestin cells, luminescence, 90 min; 100% = 57 uM dopamine signal. potentiation, % (concentration not given with the values). P14416. 360,000 compounds, 0.23% hits; in the data active = potentiation above about 50%
# Target sequence (P14416 whole entry, looked up): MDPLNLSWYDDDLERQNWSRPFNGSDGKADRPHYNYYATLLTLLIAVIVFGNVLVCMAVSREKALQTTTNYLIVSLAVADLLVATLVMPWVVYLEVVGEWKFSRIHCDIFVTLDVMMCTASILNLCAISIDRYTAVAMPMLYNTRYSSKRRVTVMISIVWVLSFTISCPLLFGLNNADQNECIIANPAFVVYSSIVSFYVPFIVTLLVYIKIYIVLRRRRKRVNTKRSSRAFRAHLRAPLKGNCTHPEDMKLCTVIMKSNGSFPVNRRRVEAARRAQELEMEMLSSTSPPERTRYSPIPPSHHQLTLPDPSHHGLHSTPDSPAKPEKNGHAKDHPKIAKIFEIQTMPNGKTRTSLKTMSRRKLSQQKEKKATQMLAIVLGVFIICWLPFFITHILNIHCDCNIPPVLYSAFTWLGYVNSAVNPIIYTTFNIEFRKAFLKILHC
#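 PathHunter D2 cells, attached overnight at 37 deg C, received compound in DMSO plus dopamine at EC20 (50 nM final) for 90 min at 37 deg C. Beta-arrestin recruitment was read as luminescence after 1 h with detection reagent at ambient temperature.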
# D2 PAM-2: positively modulates the human D2 dopamine receptor allosterically | 340,000 compounds, 0.34% hits | HEK293 T-REx D2, calcium flux, EC20 dopamine potentiation | AID 485347 | potentiation, % at 10 µM | P14416;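 active = potentiation over 3 SD above the plate norm, cut at about 30% in these data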; note: 0% is about no effect
#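 Calcium flux readout, no-wash dye, 1 read/s. Inducible HEK293 Trex D2 line, overnight 30 C. Compound alone 180 s (agonist flags), then EC20 dopamine, another 180 s to score potentiation.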
# D2 ag-1: agonists of human D2 dopamine receptor (beta-arrestin). P14416. DiscoveRx PathHunter D2 beta-arrestin, luminescence, 90 min; 100% = 57 uM dopamine signal. activation, % (no concentration beside the values). 360,000 compounds, 0.084% hits. AID 624465; in the data active = activation above about 40%
#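 DiscoveRx PathHunter D2 beta-arrestin cells (2,100/well) attached overnight, then compound-stimulated 90 min at 37 C in HBSS/10 mM HEPES/0.1% Tween-20 buffer; beta-galactosidase complementation read by luminescence after 1 h at ambient temperature. Dopamine 57 uM final (EC100) as control.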
# D2 antagonist: antagonizes the human D2 dopamine receptor | P14416 | HEK293 TREx D2 cells, calcium flux, dopamine EC80 | inhibition, % at 10 µM | 340,000 compounds, 2% hits; in the data active = inhibition above about 30%; inactive = below that, where a call was filed; note: 0% is about no effect
#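 Tetracycline-induced HEK293 TREx cells expressing D2 receptor forced-coupled to calcium signalling, loaded with no-wash calcium dye. Compounds added and calcium flux read 180 s, then dopamine added at EC80 and read a further 180 s.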
# D2 ag-2: D2 dopamine receptor (human) agonism; 340,000 compounds, 0.53% hits; activation, % at 2 µM; AID 485358; P14416; HEK293 T-REx D2 cells, calcium flux agonist mode;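 active = activation over 3 SD above normal in the single-dose calcium agonist read, cut at about 30% in these data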; note: 0% is about no effect
#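 Calcium-flux readout, 1 cycle/sec over 180 s following compound pin transfer, in inducible HEK293 Trex D2 cells (force-coupled); dopamine controls included. Positive calcium responses during this window marked compounds as potential agonists.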
# The depositor's hits bear a star; u = inconclusive; x = not tested or not shown. A selection: hits, their analogues and other compounds. The true share with any hit is near 2.4%.
SMILES,D2 PAM-1,D2 PAM-2,D2 ag-1,D2 antagonist,D2 ag-2
OC(COc1ccccc1)CN1CCC(Cc2ccccc2)CC1 (stereo unspecified),-36,-26,-1,74*,1
COCCCNC(=O)CN1C(=O)c2c(c3ccccc3n2C)C1c1ccc(OC)cc1 (stereo unspecified),x,-12,x,x,1
Cn1cc(-c2nnnn2-c2ccc(Cl)cc2)c(=O)c2ccccc21,-7,-3,-3,-10,0
O=C(CSc1ccc(Br)cc1)NCC(c1ccco1)N1CCCCC1 (stereo unspecified),3,0,-4,39*,0
Cn1c(CCN2CCOCC2)nc2cc(NS(=O)(=O)c3ccccc3)ccc21,-5,24,-2,-3,0
Cc1cc(/C=C2/C(=O)N(C)C(=S)N2C)ccc1N1CCCC1,3,-1,1,26,32*
CC(C)(C)c1ccc(/C=N/NC(=O)c2ccccn2)cc1,-6,-14,-4,3,1
COc1cc(C(=O)NCc2ccc(OCCN(C)C)cc2)cc(OC)c1OC,-38,-21,-4,72*,0
CCOC(=O)C1CCCN(c2c(C(=O)c3ccc(C)cc3)cnc3ccc(OCC)cc23)C1 (stereo unspecified),x,-5,x,x,0
Cc1nc2c(C(=O)NCCc3ccc(Cl)cc3)c[nH]n2c(=O)c1Cc1ccccc1F,x,-16,x,x,x
COc1ccccc1CNC(=O)CCCn1c(=O)c2ccccc2n(Cc2ccc(C)cc2)c1=O,x,-3,x,x,1
Cc1cccc(N2CCN(C(=O)c3cccc(-n4c(C)nc5cccnc54)c3)CC2)c1C,x,6,x,x,-1
O=C(Nc1ccc(OC(F)(F)F)cc1)NC1COc2ccccc2C1 (stereo unspecified),x,x,x,x,0
COC(=O)c1[nH]c2c(c1C)C(=O)CC(c1ccc(OC)c(OC)c1)C2 (stereo unspecified),7,x,1,x,x
Cc1cccc2c(=O)cc(CSc3ccccc3NC(=O)C(C)(C)C)[nH]c12,x,4,x,x,0
CSc1ccc(/C=N/n2c(C)nnc2C)cc1,0,1,-2,35*,2
CN(C(=O)NCc1noc2ccccc12)c1cccc(Cl)c1,x,-7,x,x,0
CCN1C(=O)c2ccccc2S(=O)c2ccc(C(=O)NCc3ccc(OC)cc3)cc21 (stereo unspecified),-3,-22,0,81*,-1
Cc1cccc(-c2nc(CSc3nncn4c3cc3oc(C)cc34)c(C)o2)c1,x,0,x,x,0
O=S(=O)(c1cccs1)N1CCN(C/C=C/c2ccccc2)CC1,-20,-2,-2,-5,1
CCC(C)c1ccccc1OCCCCN1CCCC1 (stereo unspecified),-33,-23,0,65*,0
CCCCNC(=O)NCC(=O)Nc1ccc(F)c(F)c1,-4,-4,0,40*,0
O=C(CCc1ccc(Oc2cc([N+](=O)[O-])cc([N+](=O)[O-])c2)cc1)N1CCCCC1,58*,9,u,-21,-1
COc1ccc(CCCNC(=O)C2(C)Cc3c(-c4cccc(C(N)=O)c4)ccnc3O2)cc1 (stereo unspecified),27,x,76*,x,x
CCc1ccc(S(=O)(=O)Nc2ccc3[nH]c(=O)sc3c2)cc1,x,-3,x,x,1
SMILES,D2 PAM-1,D2 PAM-2,D2 ag-1,D2 antagonist,D2 ag-2
O=C(Cn1nnc(-c2ccccc2NC(=O)c2ccccc2F)n1)NCc1ccco1,9,0,0,33*,1
CCc1cc(=O)n2[nH]c(C)c(-c3ccc(OC)cc3)c2n1,-45,-17,-4,34*,0
CC(C(=O)Nc1ccccc1)N1CCN(c2ccccn2)CC1 (stereo unspecified),-1,-15,14,11,40*
N/C(=N\c1nc2c(c(=O)[nH]1)CCC2)Nc1ccccc1,-1,-5,2,30*,0
Cc1ccc(NS(=O)(=O)c2cc(Br)cnc2N)cc1C,-8,6,5,-27,0
O=C1C=C(Nc2ccc(F)cc2)c2ccccc2C1=O,50*,4,9,8,0
Cc1ccc2oc(=O)cc(CN3CCN(C/C=C/c4ccccc4)CC3)c2c1,-22,-18,-3,58*,-1
CCC(CC)C(=O)Nc1nnc(S(=O)(=O)N(C)c2cc(C)cc(C)c2)s1,x,-3,x,x,-1
